DAGLB inh = diacylglycerol lipase beta (human) inhibition; inhibition, % at 5.17 µM; hit rate 0.059% among 340,000; Q8NCG7; HEK293T DAGLB membrane lysate, EnzChek fluorogenic substrate; in the data active = inhibition above about 34%
Target sequence (Q8NCG7 whole entry, looked up): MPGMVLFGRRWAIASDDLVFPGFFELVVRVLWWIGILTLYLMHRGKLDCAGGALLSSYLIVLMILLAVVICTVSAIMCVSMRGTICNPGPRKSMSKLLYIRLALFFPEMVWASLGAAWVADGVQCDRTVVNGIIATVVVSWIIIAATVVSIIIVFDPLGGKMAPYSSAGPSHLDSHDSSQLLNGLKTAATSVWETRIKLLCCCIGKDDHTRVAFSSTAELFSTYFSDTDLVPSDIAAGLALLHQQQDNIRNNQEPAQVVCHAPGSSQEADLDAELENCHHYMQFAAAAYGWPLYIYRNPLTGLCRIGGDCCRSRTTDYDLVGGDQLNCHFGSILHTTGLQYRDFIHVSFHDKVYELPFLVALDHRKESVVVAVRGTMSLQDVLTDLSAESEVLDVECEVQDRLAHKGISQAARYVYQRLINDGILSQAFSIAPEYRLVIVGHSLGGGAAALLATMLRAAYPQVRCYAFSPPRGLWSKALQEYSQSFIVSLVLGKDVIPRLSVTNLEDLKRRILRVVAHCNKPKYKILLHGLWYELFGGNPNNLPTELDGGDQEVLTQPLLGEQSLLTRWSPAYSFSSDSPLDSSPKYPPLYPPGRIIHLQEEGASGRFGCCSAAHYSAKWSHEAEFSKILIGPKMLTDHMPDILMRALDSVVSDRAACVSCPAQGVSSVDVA
NadD block = NadD (S. aureus) enzyme inhibition. purified NadD enzyme, colorimetric absorbance read-out. inhibition, % at 20 µM. hit rate 0.78% among 360,000; in the data active = inhibition above about 26%
sPLA2-III inh = Inhibits HGIII-sPLA2 liposome hydrolysis, primary screen. inhibition, % at 12.2 µM. Q9NZ20. hit rate 0.56% among 370,000. QFRET BODIPY PC-A2 liposome hydrolysis, fluorescence;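 active = inhibition above mean plus 3 SD of compounds lying within the high and low control bounds, cut at about 19% in these data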
Neddyl block = inhibitors of human cullin neddylation | P61081+Q13564 | TR-FRET cullin neddylation, biochemical | inhibition, % at 25 µM | hit rate 0.58% among 360,000; in the data active = inhibition above about 36%
ARNT-TACC3 inh = ARNT/TACC3 interaction disruption; inhibition, % at 9.99 µM; hit rate 0.66% among 390,000; AID 623870; AlphaScreen His-ARNT PAS-B/GST-TACC3 binding, luminescence; TACC3 fragment carries E629A point mutation;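 active = mean inhibition of replicates at least 50% and at least half of replicates each reaching 50%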
sPLA2 confirm = human GIII-sPLA2 inhibition, confirmation | inhibition, % at 12.2 µM | hit rate 34% among 2,000 | recombinant hGIII-sPLA2, BODIPY PC-A2 QFRET fluorescence | AID 743280 | shares compounds with sPLA2-III inh;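 active = mean inhibition across triplicates above the hit cutoff set in the earlier primary screen, cut at about 19% in these data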
535nm interf = 535nm fluorescence interference, HGIII-sPLA2 counter-screen; shares compounds with sPLA2-III inh; BODIPY FL product fluorescence interference, QFRET; inhibition, % at 12.2 µM; hit rate 8.5% among 2,000; AID 743282;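 active = average inhibition above the solvent-only control mean plus 3 SD, cut at about 6% in these data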
535nm interf DR = 535nm optical interference dose response, HGIII-sPLA2 counter-screen; shares compounds with sPLA2-III inh; BODIPY FL product fluorescence interference, cell-free; IC50, µM; 240 tested, under 10 active; AID 743455;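 active = IC50 at or below 10 µM; inactive = IC50 above 10 µM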
Each line names hits and unclear results; the compound was inactive in the other large screens (follow-up assays come after a bar, where shown). The list is not random: actives were taken first. Their share in the collection is about 2%.

O=C(C[C@H]1CC[C@@H]2[C@H](COC[C@H](O)CN2Cc2ccc(Cl)cc2)O1)NCc1cccc(F)c1	none (no result: DAGLB inh, NadD block, sPLA2-III inh, Neddyl block)
Cc1noc(C)c1NC(=O)Nc1ccc2c(c1)C(=O)N([C@@H](C)CO)C[C@@H](C)[C@H](CN(C)Cc1ccc(C(=O)O)cc1)OCCCC[C@@H](C)O2	none (no result: DAGLB inh, NadD block, sPLA2-III inh, Neddyl block)
C[C@@H](NC(=O)C[C@@H]1CC[C@H]2[C@@H](COC[C@@H](O)CN2Cc2cc(F)ccc2F)O1)c1ccccc1	none (no result: DAGLB inh, NadD block, sPLA2-III inh, Neddyl block)
C=CCN1C(=O)/C(=C2/Sc3ccc(OC)cc3N2C)SC1=Nc1ccccc1	sPLA2-III inh 94.3 | sPLA2 confirm inactive | 535nm interf inactive
COc1cc(S(=O)(=O)n2c(C)nc3ccccc32)ccc1F	sPLA2-III inh 20 | sPLA2 confirm inactive | 535nm interf inactive
CCOC(=O)N1CCN(S(=O)(=O)c2ccc(C(=O)NNc3nc4ccc(Cl)cc4s3)cc2)CC1	none (no result: sPLA2-III inh)
S=c1[nH]nc(-c2ccncc2)n1Cc1ccco1	none (no result: ARNT-TACC3 inh)
Cc1ccccc1CSCC(=O)NNC(=S)NCC1CCCO1 (configuration not stated)	sPLA2-III inh 24 (no result: ARNT-TACC3 inh) | sPLA2 confirm inactive | 535nm interf inactive
O=C1c2cccc(NCCCNCCO)c2C(=O)c2cccc(NCCCNCCO)c21	sPLA2-III inh 27, ARNT-TACC3 inh 49 | sPLA2 confirm 25 | 535nm interf inactive
O=C(NC(=S)NNC(=O)c1ccccc1O)c1ccc(F)cc1	sPLA2-III inh 35, ARNT-TACC3 inh 19 | sPLA2 confirm 31 | 535nm interf inactive
COc1ccc(S(=O)(=O)N2CCC(C(=O)NCCN3CCOCC3)CC2)cc1C	none
S=c1[nH]nc(-c2cccs2)n1/N=C/c1cn(-c2ccccc2)nc1-c1ccccc1	none
O=C(NNC(=O)c1ccccc1O)c1ccc(Cl)c(S(=O)(=O)N2CCCCC2)c1	sPLA2-III inh 20 | sPLA2 confirm inactive | 535nm interf inactive
COc1cccc(-c2ccc3c(c2)[C@@H]2[C@@H](CCN2C(=O)c2ccc4c(c2)OCO4)[C@H](CO)N3C)c1	none (no result: DAGLB inh, NadD block, sPLA2-III inh, Neddyl block)
C[C@H]1CN([C@@H](C)CO)S(=O)(=O)c2ccc(-c3cncnc3)cc2O[C@@H]1CN(C)C(=O)CN(C)C	none (no result: DAGLB inh, NadD block, sPLA2-III inh, Neddyl block)
CC(C)CN(CCCNC(=O)CN1N=C(c2ccc(Cl)cc2)CCC1=O)CC(C)C	sPLA2-III inh 25 | sPLA2 confirm 32 | 535nm interf inactive
COc1cccc(/C=N/NC(=O)c2oc3nc(-c4ccccc4)cc(-c4ccco4)c3c2N)c1	none
Cc1cc(Br)cc(/C=N/NC(=O)c2ccc3c(c2)OCO3)c1O	sPLA2-III inh 36 | sPLA2 confirm 40 | 535nm interf inactive | 535nm interf DR inactive
Fc1ccc(NC(=S)Nc2nccs2)cc1	sPLA2-III inh 23 | sPLA2 confirm 28 | 535nm interf inactive | 535nm interf DR inactive
O=C(CCCNC(=O)c1ccc(Cl)cc1)Nc1ccccc1F	sPLA2-III inh 21 | sPLA2 confirm inactive | 535nm interf inactive
C[C@H]1CN([C@@H](C)CO)C(=O)c2cc(NS(=O)(=O)c3cn(C)cn3)ccc2O[C@H]1CN(C)Cc1ccc(-c2ccccc2)cc1	none (no result: DAGLB inh, NadD block, sPLA2-III inh, Neddyl block)
CCCc1n[nH]c(=S)n1Cc1ccco1	sPLA2-III inh 22 | sPLA2 confirm inactive | 535nm interf inactive
O=C(NCc1ccco1)c1cc(-c2ccccc2)nc2ccccc12	none
Clc1ncnc2scc(-c3ccc(Br)cc3)c12	sPLA2-III inh 19 | sPLA2 confirm inactive | 535nm interf inactive
CN(C)c1ccc(C(=S)Nc2ccccc2)cc1	sPLA2-III inh 22 | sPLA2 confirm 21 | 535nm interf inactive
CCSC1=NCCN1S(=O)(=O)c1ccc(Cl)cc1	sPLA2-III inh 22 | sPLA2 confirm inactive | 535nm interf inactive
Cn1cnc(S(=O)(=O)N2C[C@H](O)COC[C@H]3O[C@H](CC(=O)NC4Cc5ccccc5C4)CC[C@@H]32)c1	none (no result: DAGLB inh, NadD block, sPLA2-III inh, Neddyl block)
CCN(CC)c1ccc(-c2n[nH]c(=S)n2-c2ccccc2)cc1	sPLA2-III inh 19.5 | sPLA2 confirm 44.2 | 535nm interf inactive | 535nm interf DR inactive
c1ccc(C2=Nn3c(nnc3-c3n[nH]c4c3CCC4)SC2)cc1	none
O=C(NNC(=O)c1ccc2ccccc2c1O)Nc1ccc(F)cc1	sPLA2-III inh 28 (not shown: Neddyl block) | sPLA2 confirm 30 | 535nm interf inactive | 535nm interf DR inactive
COc1cccc(-c2n[nH]c(=S)n2Cc2ccco2)c1	sPLA2-III inh 23 | sPLA2 confirm 25 | 535nm interf inactive
O=C(NNC(=S)Nc1ccc(Cl)cc1)c1ccccc1	sPLA2-III inh 19 | sPLA2 confirm 39 | 535nm interf inactive | 535nm interf DR inactive
O=C(Nc1nc2ccccc2[nH]1)c1ccc(F)cc1	none
CC(=O)N[C@@H]1CC[C@@H](CCNC(=O)C2CC2)O[C@@H]1CO	none (no result: DAGLB inh, NadD block, sPLA2-III inh, Neddyl block)
Cc1ccc(CNC(=O)C2CCCN(c3nc4ccccc4o3)C2)cc1 (configuration not stated)	sPLA2-III inh 19 | sPLA2 confirm inactive | 535nm interf inactive
CC[n+]1ccc(/C=C/c2ccc(N(C)C)cc2)c2ccccc21	sPLA2-III inh 24 | sPLA2 confirm 46 | 535nm interf inactive | 535nm interf DR inactive
CCC(=O)N[C@@H]1C=C[C@H](CC(=O)NCc2cc(F)cc(F)c2)O[C@H]1CO	none (no result: DAGLB inh, NadD block, sPLA2-III inh, Neddyl block)
COc1cccc(Nc2nc(C(N)CO)cs2)n1 (configuration not stated)	sPLA2-III inh 21.0 (no result: DAGLB inh, ARNT-TACC3 inh) | sPLA2 confirm inactive | 535nm interf inactive
N=C1C(c2nc3ccccc3s2)=C(O)CN1NC(=O)c1c[nH]c2ccccc12	none
COc1ccc(N(C(=O)c2cccc(OC)c2OC)C2C=CS(=O)(=O)C2)cc1 (configuration not stated)	sPLA2-III inh 23.8 | sPLA2 confirm inactive | 535nm interf inactive
CCOC(=O)N1CCN(S(=O)(=O)c2ccc(C(=O)NNc3nc4c(C)cccc4s3)cc2)CC1	sPLA2-III inh 33 | sPLA2 confirm 39 | 535nm interf inactive | 535nm interf DR inactive
Clc1ccc(N=NN2CCOCC2)cc1	sPLA2-III inh 19 | sPLA2 confirm inactive | 535nm interf inactive
NS(=O)(=O)c1cccc(NC(=O)c2cccs2)c1	sPLA2-III inh 21 | sPLA2 confirm inactive | 535nm interf inactive
CCc1nnc(NC(=O)c2ccc(S(=O)(=O)N3CCCC(C)C3)cc2)s1 (configuration not stated)	none
CCOC(=O)c1cnc2ccc(OCC)cc2c1NCc1ccccc1OC	sPLA2-III inh 24 | sPLA2 confirm inactive | 535nm interf inactive
